# Compound activity from PubChem.
# Hits are enriched below; roughly 21% of the tested compounds scored in any of these assays.
# Giardia FBPA inh: Giardia lamblia aldolase inhibition. 290,000 tested, 0.71% active. purified Giardia FBPA. AID 2451. A8B2U2. Potency, µM (series often up to 59.6 µM), inactives show at the highest dose activity, negative = inhibition, hits mostly inhibitors; further: potency means the concentration at half of the fitted maximal effect; on the % scale 0 is the no-effect control and ±100 the full control effect; nearly all actives have a fitted effect of over 55% in size
# Target sequence (A8B2U2 whole entry, looked up): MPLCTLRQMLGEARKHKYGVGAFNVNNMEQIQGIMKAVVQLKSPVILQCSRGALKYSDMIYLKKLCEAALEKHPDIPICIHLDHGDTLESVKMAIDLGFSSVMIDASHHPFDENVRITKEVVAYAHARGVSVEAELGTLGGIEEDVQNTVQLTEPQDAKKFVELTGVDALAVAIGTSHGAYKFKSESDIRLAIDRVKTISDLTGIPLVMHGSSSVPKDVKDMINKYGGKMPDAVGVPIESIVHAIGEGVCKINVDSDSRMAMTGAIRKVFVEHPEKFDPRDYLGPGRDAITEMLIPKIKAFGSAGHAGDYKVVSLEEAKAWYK
#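 40 nM FBPA preincubated 10 min at RT with compound (up to 57.5 uM final), then substrate plus GAPDH/TPI/NAD/arsenate coupling and diaphorase/resazurin added. Fluorescence read after 20 min at RT, 525/598 nm.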
# NS1 inh: blocks influenza NS1 protein function; Potency, µM (series often up to 46.1 µM), inactives show at the top dose activity, positive = more growth; 270,000 tested, 0.4% active; calls by dose curve; further: potency means the concentration at half of the fitted maximal effect; actives are rising curves; nearly all actives have a fitted effect of over 50% in size
#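 Growth recovery, yeast-based: influenza A NS1 expressed in S. cerevisiae causes slow growth, and suppressors are detected by OD600. The parent strain without NS1 is used as positive control.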
# Pf growth 96h: inhibits malaria parasite growth, 96 h. P. falciparum luciferase reporter growth, 96 h. Potency, µM (doses to about 28.7 µM), for the others: top-dose activity change, negative = inhibition, most hits filed as inhibitors. 320,000 tested, 6.9% active. AID 504834; further: potency means the concentration at half of the fitted maximal effect; on the % scale 0 is the no-effect control and ±100 the full control effect
#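 Cell-based qHTS: luciferase-tagged P. falciparum in erythrocytes (2% hematocrit, 0.05% parasitemia final) incubated with compounds for 96 hours, 37 C, 5% CO2; luciferase detection reagent then added and luminescence measured.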
# Shiga inhibitor: blocks Shiga toxin action in Vero cells; Vero cells, Shiga toxin protein synthesis inhibition reporter; inhibition, % at 38.7 µM; 290,000 tested, 9.2% active; AID 2315; in the data active means inhibition mostly above about 28%, no sharp cut-off; inactive means mostly below about 43%; further: 0% is about no effect
# CHX counter: affects cycloheximide protein synthesis inhibition readout, counter-screen | 300,000 tested, 12% active | max response, % | cell reporter, cycloheximide protein synthesis inhibition counterscreen; in the data active means max response mostly above about 13%, no sharp cut-off; inactive means mostly below about 14%; further: read at 38.3 µM for the half of the compounds with a filed dose; 0% is about no effect
# Pf growth 48h: inhibits P. falciparum growth in the first generation, 48 h | P. falciparum luciferase growth in erythrocytes, 48 h | Potency, µM (series often up to 28.7 µM), inactives show at the top dose activity change, negative = inhibition, most hits filed as inhibitors | 310,000 tested, 5.9% active | AID 504832; further: potency means the concentration at half of the fitted maximal effect; on the % scale 0 is the no-effect control and ±100 the full control effect
#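 Luciferase-expressing parasites in RBCs, 2% Hct / 0.1% parasitemia final; RPMI 1640 + 0.5% Albumax; 37 C, 5% CO2, one generation; luminescence read-out, lower signal = inhibition.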
# * = called active by the depositor; ? = inconclusive; . = not tested or not shown; [ ] = dose if it differs, or a comment. Unless noted, the call rests on the fitted dose curve; in most records, active means well fitted curve in the direction sought with a large enough effect; inconclusive means small, poorly fitted or top-dose-only effect, or another doubt; inactive means no such curve, though single readings can be large; an effect the other way counts as inactive or inconclusive.
SMILES,Giardia FBPA inh,NS1 inh,Pf growth 96h,Shiga inhibitor,CHX counter,Pf growth 48h
CCNc1ncc2nc(CCc3ccccc3)c(=O)n(CCOC)c2n1,4%,.,.,.,.,.
CNC(=O)C1CC(=O)N(CCc2ccccc2)C(=Nc2ccc(OC)cc2)S1 (centres undefined),-6%,.,51%,-2,-1,?
CCCc1nc2ccc(NC(C)=O)cc2c(=O)n1Cc1ccccc1Cl,-1%,-22%,-20%,-14,-1,?
COc1cccc(OCc2cc(C(=O)N(C)CCOc3ccc(C)cc3)no2)c1,.,-58%,?,75*,68*,-3%
Nc1nc2c(C(=O)N3CCOCC3)nnn2c2ccccc12,0%,6%,267%,60*,21*,236%
COCCN(C(=O)CSc1n[nH]c(-c2ccccc2)n1)c1c(N)n(Cc2ccccc2)c(=O)[nH]c1=O,.,.,-8%,.,.,?
O=C(COC(=O)c1ccc(Cl)c(S(=O)(=O)N2CCOCC2)c1)NCc1ccco1,.,.,11%,.,.,-24%
O=C(N/N=C/c1ccoc1)c1cc(O)cc(O)c1,.,5%,?,-28,11,22%
Cc1ccc(C(=O)Nc2nnc(C3CCCCC3)s2)o1,0%,-90%,.,90*,21*,262%
COC(=O)C/C=C\[C@@H](C)[C@@H](/C=N\O[C@@H]1O[C@H](COC(C)=O)[C@H](OC(C)=O)[C@H](OC(C)=O)[C@H]1OC(C)=O)OC,1%[12.9 µM],.,.,.,.,.
CS(=O)(=O)c1nc(S(=O)(=O)c2ccc(Cl)cc2)c(N2CCCCCC2)s1,-5%,7%,13µM*,12,-3,?
COc1cccc(NC(=O)N2CCN(S(C)(=O)=O)CC2)c1,7%,1%,?,21,-3,-5%
Cn1c(SCC(=O)NCC2CCCO2)ncc(C(=O)Nc2ccc(Cl)cc2)c1=O (centres undefined),.,.,47%,.,.,40%
Cn1ccc(C(=O)OCC(=O)c2ccccc2)n1,4%,1%,38%,59,17*,36%
CCOc1cccc2cc(-c3csc(NC(=O)CCC(=O)N4CCC(C)CC4)n3)c(=O)oc12,-4%,5%,14%,21,-1,.
CN(C)S(=O)(=O)c1cccc(C(=O)Nc2n[nH]c(C(F)(F)F)n2)c1,.,3%,15%,0,-4,11%
COc1ccc(Cc2nnc(NC(=O)c3ccccc3F)s2)cc1,20%,-30%,1%,85*,20*,21%
Cc1cc2c(cc1S(=O)(=O)NC1CCCCC1C)OCC(=O)N2 (centres undefined),.,-6%,?,-11,-2,3%
COc1ccccc1Cn1c(=S)[nH]c2cc(C(=O)NCc3cccnc3)ccc2c1=O,-11%,.,8.3µM*,-11,6,?
CS(=O)(=O)c1nc(S(=O)(=O)c2ccc(Cl)cc2)c(NCCCn2ccnc2)s1,.,-8%,5.9µM*,-3,2,-14%
NC(=O)C1=C[C@H](C2CCCCC2)C[C@H](OCc2ccc(CO)cc2)O1,-15%,4%,232%,63*,50*,118%
O=C(N/N=C\c1coc2ccccc2c1=O)c1ccco1,-4%,1%,65%,16,14,68%
O=c1c2ccccc2nc(COc2ccccc2)n1/N=C/c1cn[nH]c1-c1ccccc1,3%,13%,10µM*,44*,1,?
O=c1c([N+](=O)[O-])c(N2CCOCC2)c2ccccc2n1-c1ccccc1,0%,0%,13%,-33,-3,-4%
CCCCCCSc1cc(-c2nc3cc(C)ccn3c2NCCCC)ccc1OC,.,.,?,.,.,9.3µM*
SMILES,Giardia FBPA inh,NS1 inh,Pf growth 96h,Shiga inhibitor,CHX counter,Pf growth 48h
COC(=O)c1cn(CCOc2ccccc2F)c2ccccc12,0%,-6%,9%,71*,40*,.
Cc1cnc(NC(=O)CC2CCCC2)s1,-1%,.,258%,105*,49*,235%
Cc1ccccc1OCC1Cc2c(nc(N)c(C#N)c2N)O1 (centres undefined),0%,-16%,86%,58*,29*,55%
CC(C)(C)c1ccc(CN2C3=NCCCN3c3ccccc32)cc1,2%,-1%,1%,-7,-5,3.7µM*
CC(C)C[C@H](NC(=O)[C@@H](O)[C@H](N)Cc1ccccc1)C(=O)O,-3%,-3%,0.67µM*,.,.,0.76µM*
O=C(c1ccc(-n2cccn2)cc1)N1CCN(c2ncccc2C(F)(F)F)CC1,.,-10%,20%,-12,1,10%
